Compound activity deposited in PubChem BioAssay by National Center for Advancing Translational Sciences (NCATS).
The list is not random: actives were taken first. Their share in the collection is about 21%.
NS1 function inh – blocks influenza NS1 protein function | Potency, µM (top dose mostly 46.1 µM), inactives show at the highest dose activity, positive = more growth | hit rate 0.4% among 270,000; also: potency is read from the fitted curve at half-maximal effect; actives are rising curves; nearly all actives have a fitted effect of over 50% in size
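Recovery from NS1-induced slow growth read by OD600 in budding yeast switched to galactose assay medium (pH 6.0, -URA) at 1:100 dilution. Compound 23 nl per well; the matching strain lacking NS1 serves as control.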
Pf growth 48h – inhibits P. falciparum growth in the first generation, 48 h | P. falciparum luciferase growth in erythrocytes, 48 h | Potency, µM (doses to about 28.7 µM), for the others: at the highest dose activity change, negative = inhibition, usual class: inhibitors | hit rate 5.9% among 310,000; active = well fitted inhibition curve with a large enough effect; inconclusive = small, poorly fitted or top-dose-only effect, or another doubt; inactive = no such curve, though single readings can be large or run the other way; also: potency is read from the fitted curve at half-maximal effect; % is scaled to controls: 0 for no effect and ±100 for the full control effect
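A one-generation exposure of luciferase-tagged malaria parasites in RPMI 1640/Albumax erythrocyte culture, 37 C and 5% CO2. Inhibition is inferred from decreased luminescence after adding detection reagent.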
SARS PLpro yeast – inhibitors of SARS-CoV papain-like protease in yeast. S. cerevisiae expressing SARS-CoV PLpro, growth rescue. AID 485353. hit rate 0.19% among 330,000. Potency, µM (highest dose often 32.9 µM), for inactives: top-dose activity, positive = growth rescue, actives largely listed as activators; also: potency is read from the fitted curve at half-maximal effect; 0% is about no effect; nearly all actives have a fitted effect of over 55% in size
Shiga toxin inh – Shiga toxin inhibition; AID 2315; hit rate 9.2% among 290,000; Vero cells, Shiga toxin protein synthesis inhibition reporter; inhibition, % at 38.7 µM; in the data active = inhibition mostly above about 28%, no sharp cut-off; inactive = mostly below about 43%; also: 0% is about no effect
Pf growth 96h – P. falciparum growth inhibition at 96 hours; P. falciparum luciferase reporter growth, 96 h; Potency, µM (top dose mostly 28.7 µM), without a hit: at the highest dose activity change, negative = inhibition, usual class: inhibitors; hit rate 6.9% among 320,000; AID 504834; active = well fitted inhibition curve with a large enough effect; inconclusive = small, poorly fitted or top-dose-only effect, or another doubt; inactive = no such curve, though single readings can be large or run the other way; also: potency is read from the fitted curve at half-maximal effect; % is scaled to controls: 0 for no effect and ±100 for the full control effect
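Erythrocytes infected with luciferase-expressing P. falciparum were dispensed at 2% hematocrit and 0.05% parasitemia (final), then incubated with compounds 96 hours at 37 C in 5% CO2. Luminescence after detection reagent addition reported growth.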
CHX counter – counter-screen hit for Shiga toxin inhibitors, cycloheximide. cell reporter, cycloheximide protein synthesis inhibition counterscreen. max response, %. hit rate 12% among 300,000. AID 2314; in the data active = max response mostly above about 13%, no sharp cut-off; inactive = mostly below about 14%; also: read at 38.3 µM for the half of the compounds with a filed dose; 0% is about no effect
* marks the source's active call; other numbers are inactive results; [ ] = dose if it differs, or a comment. Unless noted, calls follow the shape of the full dose curve.

For CC(C)c1ccc(CNc2nnnn2C)cc1 the results were NS1 function inh -4%, Pf growth 48h -11%, SARS PLpro yeast 0%, Shiga toxin inh -7, Pf growth 96h -22% and CHX counter -1.
`Cc1ccc2nccc(C(=O)N3CCCC(Nc4ccc(C)c(C)c4)C3)c2c1` (stereo not given) gave NS1 function inh -1%, Pf growth 48h inconclusive, SARS PLpro yeast -2%, Shiga toxin inh -8, Pf growth 96h -17% and CHX counter -10.
COc1ccc(S(=O)(=O)N2CCCCCC2)cc1C(=O)N(C)Cc1ccc(OC)c(OC)c1OC was read as Pf growth 48h inconclusive, SARS PLpro yeast -1% and Pf growth 96h inconclusive.
For O=C(Cn1cnc2ccccc21)NCCCN1CCOCC1 the results were NS1 function inh -10%, Pf growth 48h 13%, SARS PLpro yeast 2%, Shiga toxin inh 25* and CHX counter 24*.
For COc1ccc(CNC(=O)Oc2ccccc2)cc1Cl the results were NS1 function inh 4%, Pf growth 48h -4%, SARS PLpro yeast -4%, Shiga toxin inh 20 and CHX counter 1.
COc1ccc(/C=C/C(=O)Oc2cccc(/C=N/NC(=O)c3cccc(F)c3)c2)cc1 was read as NS1 function inh 8%, Pf growth 48h 71%, SARS PLpro yeast -20%, Shiga toxin inh 129*, Pf growth 96h 231% and CHX counter 95*.
CCOc1ccc(C(=O)NCc2ccccc2)cc1Br was read as NS1 function inh -6%, Pf growth 48h 5%, SARS PLpro yeast -20%, Shiga toxin inh -13, Pf growth 96h 2% and CHX counter 6.
For C/C=N\NC(=O)COc1cc(C)ccc1C the results were NS1 function inh 0%, Pf growth 48h -16%, SARS PLpro yeast -1%, Shiga toxin inh -8, Pf growth 96h 16% and CHX counter -1.
CSc1ccccc1OCc1cc(C(=O)NCCN2CCCc3ccccc32)no1 was read as NS1 function inh 27%, Pf growth 48h inconclusive, SARS PLpro yeast -5%, Shiga toxin inh 16, Pf growth 96h 9% and CHX counter 33*.
Cc1cccc(/C=N/NC(=O)C(C)Nc2cccc3ccccc23)n1 (stereo not given) was read as NS1 function inh -13%, SARS PLpro yeast -11%, Shiga toxin inh 12, Pf growth 96h -3% and CHX counter 16*.
For CCN1CCN(c2ccc(NC(=O)c3ccc(Cl)c(S(=O)(=O)N4CCCC4)c3)cc2)CC1 the results were Pf growth 48h 10µM*, SARS PLpro yeast 1% and Pf growth 96h inconclusive.
Screening CC(C)CN(C[C@@H](OP(=O)(O)O)[C@H](Cc1ccccc1)NC(=O)O[C@@H]1CCOC1)S(=O)(=O)c1ccc(N)cc1 returned Pf growth 48h 7% and Pf growth 96h -7%.
Screening COc1cc(/C=C/C(=O)N2CCCc3ccccc32)cc(OC)c1OC returned NS1 function inh -2%, Pf growth 48h 12%, SARS PLpro yeast 4%, Shiga toxin inh 3, Pf growth 96h 27% and CHX counter 1.
`S=c1nc(NCc2cccc(Cl)c2)c2ccccc2[nH]1` gave NS1 function inh 1%, Pf growth 48h inconclusive, SARS PLpro yeast -1%, Shiga toxin inh -7, Pf growth 96h 25% and CHX counter 5.
Screening CCC(=O)c1ccc2c(c1)N(CCCN1CCN(CCO)CC1)c1ccccc1S2 returned Pf growth 48h 2.7µM* and Pf growth 96h 4.8µM*.
CCN1C[C@@H]2[C@@H]3C(=O)N(Cc4ccccc4)C(=O)[C@@H]3[C@](CC)(C1=O)N2C(=O)c1ccc(C(F)(F)F)cc1 was read as SARS PLpro yeast -9%.
Cc1nc2c3ccccc3nc(NNC(=O)CCC(=O)N3CCCC(C)C3)n2n1 (stereo not given) was read as NS1 function inh -4%, Pf growth 48h 0%, SARS PLpro yeast 1%, Shiga toxin inh 2, Pf growth 96h 9.3µM* and CHX counter 12.
O=C(CSc1nnc(Nc2ccccc2F)s1)NCC1CCCO1 (stereo not given) was read as SARS PLpro yeast -3%.
For Cc1ccc(OCCCn2ccnc2)c([N+](=O)[O-])c1 the results were NS1 function inh 1%, Pf growth 48h -7%, SARS PLpro yeast -7%, Shiga toxin inh 3, Pf growth 96h 6.6µM* and CHX counter -2.
Cc1nc2nc(SCc3ccc([N+](=O)[O-])cc3)[nH]c2cc1Br was read as NS1 function inh 2%, Pf growth 48h -3%, SARS PLpro yeast 0%, Shiga toxin inh 1, Pf growth 96h 2% and CHX counter -2.
`CN1C(=O)NC(c2ccccc2[N+](=O)[O-])C2=C1CCCC2=O` (stereo not given) gave NS1 function inh 7%, Pf growth 48h -2%[0.00184 µM], SARS PLpro yeast 0%, Shiga toxin inh -5, Pf growth 96h 9.3µM* and CHX counter -4.
`CC(NC(=O)CN(c1cccc(C(F)(F)F)c1)S(C)(=O)=O)c1ccccc1` (stereo not given) gave NS1 function inh -4%, Pf growth 48h inconclusive, Pf growth 96h 1.2µM* and CHX counter -1.
For O=C(Nc1ccc(F)cc1)c1cccc(C(=O)Nc2ccc(F)cc2)c1 the results were NS1 function inh 4%, Pf growth 48h 15%, SARS PLpro yeast -1%, Shiga toxin inh -4, Pf growth 96h 2% and CHX counter -1.
Cc1cccnc1NC(=S)NC(=O)c1oc2ccccc2c1C was read as NS1 function inh -18%, Pf growth 48h 80%, SARS PLpro yeast -1%, Shiga toxin inh 79*, Pf growth 96h 37% and CHX counter 40*.
For COc1cc(Cl)c(C)cc1NC(C)C(=O)Nc1cc(C(F)(F)F)ccc1N1CCOCC1 (stereo not given) the results were NS1 function inh 16%, Pf growth 48h 0.15µM*, SARS PLpro yeast 19%, Shiga toxin inh -9, Pf growth 96h 0.066µM* and CHX counter 1.
Screening CCOC(=O)c1cc(C)nn1-c1nc(Cl)cc(OC)n1 returned NS1 function inh -22%, Pf growth 48h 0%, SARS PLpro yeast 11%, Shiga toxin inh 7, Pf growth 96h 17% and CHX counter -1.
O=[N+]([O-])c1cc2c(cc1Br)CCN2 was read as NS1 function inh 6%, Pf growth 48h 6%, SARS PLpro yeast 0%, Shiga toxin inh 10, Pf growth 96h inconclusive and CHX counter -6.
Screening Cc1cccc(CNc2ncnc3[nH]ncc23)c1 returned NS1 function inh -8%.
`Cc1ccc(Cn2c(CCCO)nc3ccccc32)cc1` gave NS1 function inh 7%, Pf growth 48h -23%, SARS PLpro yeast -3%, Shiga toxin inh -13, Pf growth 96h -17% and CHX counter -2.
Cc1ccc(-c2nn(CC(=O)NCc3ccccn3)c(=O)c3ccccc23)cc1S(=O)(=O)N(C)C was read as Pf growth 48h -21%, SARS PLpro yeast -1%, Shiga toxin inh -4, Pf growth 96h 2% and CHX counter -3.
